# Measurements reported in the supplement of paper PMC12632987.
# The full ranking holds about 2,300 sequences; the median of “median log2 fold change of GCK-ALFA target abundance (FLAG IP / Myc IP barcode read proportion)” is about 0.095, and the lowest 2% start at about -0.47. The list comes from a sample in which the lowest values are over-represented; it also holds similar and randomly drawn sequences.
# B1: LC3A_59_2035 (protein)
# chain: SAEAEAAAARVRERGPSVDVVAEVFREVLEKNGLDPELARDLVAALVAVLVEAGLITAEEGAAIRAEADAAIDRLTDVDELVSELRVIILDALLKKNELE
# B2: LC3A_141_361 (protein)
# chain: ATKKETFTLTAKTEEEAIEVAEKIKEKIREFMEKTGAKEVKVTVTITAYNKKTGEVKTETIVETVTPENLDLFEEGLLIELLSYFEKGADEVKVTVTIES
# B3: LC3A_45_1977 (protein)
# chain: MAEATLDVLVPRELAEAALEALKRGAERLLEERGPGVEVDLEALEESYRATRDEEEVLLTVRIRAPTRQEALDLADELVEELERELGRPVAAAISVEELP
# B4: LC3A_59_2019 (protein)
# chain: MEEIEEYREKLREAIDNIDEFVEIVREGLEKFKDDKEKVEALLEEVMEVIVEELGADPEEAEKVLKRMKEIFKTEKDKEKAIELVVDEIRDLLLLTPIEE
# B5: LC3A_3_1859 (protein)
# chain: MEEIKKEIIELLKSLGRSEEVIEAAERLANLLIERGYKEALETLLEELKKLKDVSDEILLAMFEDLIEALETEDLSEEELIERIEEEARIALNDQEIEEL
# B6: LC3A_17_549 (protein)
# chain: MEEIKKELEKLLKELEALVKELEKYDPEAAKKLKKKLKEAKKLLEEGKLKEAAETLAEAARELANKLDELEPKHGNEASVLAMEASGLELEAIGLLLKLE
# B7: LC3A_3_1857 (protein)
# chain: MEEIKKEILELLKKLGRSEETIKAAEELADALIKRGYKKALEKLLEELKKLKNASDELLLDMFKELLAALENEKLNEEELIKKIEEEAKIVKNEQEIIEL
# B8: LC3A_147_450 (protein)
# chain: VLYEITVDILFKNDPELAEEVEEEIKEIAEKYGGEVEVEREVEQETPTTTLYFVRVTIKFEDEEKALEAEQEISELLDETAKKHPEKFVGAMISIEKIEE
# B9: LC3A_28_755 (protein)
# chain: ADIEGTIKEAIERAKKAKEEGKEEVIEITVPAGATQADIDKVIEGMEEIAEINKDMKRTTILVNVEAGVAQENLDKLIDAGEEIEEKYPNVTVIFALDEE
# B10: LC3A_28_1202 (protein)
# chain: SATKAAADAALAEAKALLAAGEEGVVELVVEGKITEEETQYVIDKLEEIAELAAKSGKISIVLDISGEVPEEHQQKLIDKADELEKKYPNVNIIVALEER
# B11: LC3A_3_1805 (protein)
# chain: ADERIEALLEELRAAGASEETIAAAREVLTLLRERGYLEALETLIEGLRELLDAPDELRLDLLEDVLEYLETNDASEEEVTEFIKEEIRLARSESEIEEL
# B12: LC3A_28_1235 (protein)
# chain: NAVEKQIEAAKAEVEAAVAAGEEALVELTVTKETTEEDVEKIIKAMEEIAALAATLPALTIIIDVERGVKQEHIDKLADAADAIEAKYPNVTVIIALEEE
# B13: LC3A_17_592 (protein)
# chain: SEEIKKEIEELLKELKKLIKKMKELGIPEAKEIEKLLKEAEKALKEGDLKKAAELLAKAADLAADALEEKEEELGSEASVLEMEANGLELRAIGILLKLD
# B14: LC3A_17_590 (protein)
# chain: SEEIREELEELLKELKELIKEAKKLGIPEAKEVEKLLKEAEKALKEGKLREAAELLREAADLLADALEEIEEELGSKASVLEMEANGLALRAEGILLKLE
# B15: LC3A_28_956 (protein)
# chain: SALEEALKKAIEEAKKAAEKGEPAVITIKVPGDADEEDIEKVIEALREIAEILKDVKGAAIIVDVDGKVKQEHIDKIAEEAERIEKEYPNVTVIIALDEE
# B16: LC3A_3_1793 (protein)
# chain: AQARIDALLAELRAAGKSDETLAAVRAAATALADRGYEEALATFIEELRELIDAPDEILLDLAEEVLRLIEEEDLDEEELTERIKELAELARNEAEIIEL
# B17: LC3A_free_8_2441 (protein)
# chain: SNQELVDAALKLLDELEEEIEKKAKELGLDETDIGLLLLEVGSAISEVISLSDASPEEILKATKEDLEEIIKLAEEINKELAKIVKEKAEKILKELEKLL
# B18: LC3A_28_693 (protein)
# chain: SAIDKQIAAARAEADAAIAAGEEATLTITVTADTTQADVDRIMAAIEEIAARMAASAKLNIIIDVEAGVPQEHLDRLADFGDALAARYPNVNIIIALDED
# B19: LC3A_free_39_2214 (protein)
# chain: SEEELEELIKEVAKESGLDYEYIKKKIEEIKEIAGLSLEQMKELVKAILEAVKAGADAEEILKRILALAKELKAAGKSPEEIAEALIEEAEDFRNLIPLD
# B20: LC3A_free_39_2217 (protein)
# chain: SMEEIEKLIKEIAEEGGIDYEYVKKKIEEIKEVAGLSDEQILELVKAILEAVKAGADAKEILERILKLAKELKEEGKSPEEIAKELLEEIEDFRNLIPLD
# Biological target: MAP1LC3A, Q9H492
# Assay: median log2 fold change of GCK-ALFA target abundance (FLAG IP / Myc IP barcode read proportion) (log2 ratio); each designed protein is fused to an ALFA-tag nanobody in HEK293 cells to bring the named protein to FLAG-tagged glucokinase (GCK); Myc marks an untargeted standard; higher = target protein stabilised (more abundant)
# Conditions: target protein: 3xFLAG-MCP-GCK-ALFA reporter; HEK293 landing pad (RPLP)
# Experimental: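 LABEL-seq trans screen in HEK293 landing-pad cells. Each de novo designed 100-aa effector handle, binding the indicated effector (E3 ligase, DUB or autophagy protein), is fused to a constant NbALFA target handle and induced with 2 ug/mL doxycycline. A FLAG-MCP-GCK-ALFA target and a Myc-MCP standard reporter were transfected, and after 48 h circRNA barcodes were recovered by anti-FLAG and anti-Myc IP and sequenced. The value is the median across barcodes (at least 3 per design) of log2(FLAG/Myc read-proportion ratio), with the two transfection replicates pooled. Negative values mean degradation and positive values mean stabilisation of the target.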
row,Binder,median log2 fold change
1,B1,0.256
2,B2,-0.0634
3,B3,0.107
4,B4,-0.514
5,B5,0.169
6,B6,0.207
7,B7,0.117
8,B8,-0.716
9,B9,-0.196
10,B10,-0.206
11,B11,-0.0069
12,B12,0.0727
13,B13,-0.636
14,B14,0.0276
15,B15,-0.0851
16,B16,0.139
17,B17,0.0457
18,B18,0.211
19,B19,-0.832
20,B20,-0.012
